Test results as given in the supplement of paper PMC10981050.
“And” between values parts separate entries of the source, which are not always exact repeats. Equal values may be shown once. Where a name gives a salt, the structure may show the parent alone.

Legend:
Test in all cases: cell viability relative to vehicle control; higher = less cytotoxic
Details in all cases: 10 µM
[1] = tested on: K562
Procedure, shortened: (§1)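 Mutant clones made by CRISPR editing and their isogenic wild-type counterparts, from four leukaemia lines, were exposed to a single 10 µM dose of each library compound for 48 h. The supernatant was then removed and CellTiter-Glo luminescence was read. Viability was reported as percent of the on-plate vehicle control.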

[2] = tested on: MARIMO
Procedure, shortened: as §1

[3] = tested on: MOLM14
Procedure, shortened: as §1

[4] = tested on: OCI-AML2
Procedure, shortened: as §1

Row | SMILES | cell viability ([1]; SRSF2 genotype: SRSF2 P95H/wt) | cell viability ([1]; SRSF2 genotype: SRSF2 wt/wt) | cell viability ([2]; SRSF2 genotype: SRSF2 P95H/wt) | cell viability ([2]; SRSF2 genotype: SRSF2 wt/wt) | cell viability ([3]; SRSF2 genotype: SRSF2 P95H/wt) | cell viability ([3]; SRSF2 genotype: SRSF2 wt/wt) | cell viability ([4]; SRSF2 genotype: P95H/wt) | cell viability ([4]; SRSF2 genotype: wt/wt)
1 | O=c1[nH]ccc2c(S(=O)(=O)N3CCCNCC3)cccc12 [Hydroxyfasudil (HA-1100)HCl] | 95.5% and 99.7% | 96.5% | 96.5% | 92.7% | 95.6% | 101% | 95.7% | 90.5%
2 | OB1OCc2cc(F)ccc21 [Tavaborole (AN-2690)] | 88.2% and 85.6% | 84.3% | 85.4% | 87.8% | 82.8% | 85.1% | 87.8% | 82.8%
3 | Cc1cc(Nc2cc(CN3CCOCC3)c3nc(C)c(Cc4ccc(Cl)cc4F)n3n2)n[nH]1 | 88.8% and 88% | 84% | 73.1% | 110% | 19.7% | 16.5% | 34.7% | 53%
4 | CCN(CC)Cc1ccc2cc(COC(=O)Nc3ccc(C(=O)NO)cc3)ccc2c1 [ITF2357 (Givinostat)] | 1.36% and 7.22% | 1.85% | 4.74% | 9.63% | 0.81% | 0.55% | 1.72% | 3.52%
5 | N#Cc1ccc2ncnc(NCCc3ccccc3)c2c1 [Senexin A] | 85% and 87.1% | 92.4% | 91.8% | 94% | 77.1% | 95.1% | 58.2% | 63%
6 | C1CNCCNCCNCCN1 [Cyclen] | 100% and 102% | 106% | 107% | 111% | 103% | 103% | 105% | 102%
7 | C=C1/C(=C\C=C2/CCC[C@]3(C)[C@@H]([C@H](C)CCCC(C)(C)O)CC[C@@H]23)C[C@@H](O)C[C@@H]1O [Calcitriol (Rocaltrol)] | 81.2% and 89.8% | 88.2% | 66.9% | 66.5% | 65.4% | 62.6% | 64.9% | 76.3%
8 | O=NN(CCCl)C(=O)NC1CCCCC1 [Lomustine (CeeNU)] | 95% and 113% | 111% | 100% | 99.9% | 84% | 97.9% | 97.2% | 105%
9 | N#CC[C@H](C1CCCC1)n1cc(-c2ncnc3[nH]ccc23)cn1 [S-Ruxolitinib] | 108% and 98.5% | 113% | 101% | 104% | 75.5% | 89.4% | 83.4% | 77.2%
10 | O=[N+]([O-])c1ccc2c(c1)S(=O)(=O)C=C2 [Stattic] | 8.02% and 0.43% | 0.74% | 0.14% | 0.16% | 0.12% | 0.25% | 0.06% | 0.06%
11 | O=C(O)CCn1c(O)c(C2=c3cc(Cl)ccc3=NC2=O)sc1=S | 87.5% and 92.5% | 88.2% | 84.1% | 88.7% | 71.7% | 83.2% | 107% | 116%
12 | CC(=O)OCc1ccccc1 [Benzyl acetate] | 103% and 94.2% | 100% | 96.5% | 105% | 97% | 107% | 98.3% | 98.4%
13 | CCn1c(C(=O)N(C2CC2)C2CC2)cc2c3c(ncn3C)c(Nc3cc(C)n(C)n3)nc21 | 103% | 108% | 108% | 102% | 41.6% | 38.5% | 43% | 57.1%
14 | O=C(O)c1cc(=O)[nH]c(=O)[nH]1 [Orotic acid (6-Carboxyuracil)] | 104% and 95.1% | 96.6% | 91.1% | 101% | 95.3% | 95.2% | 95.2% | 96.5%
15 | CCCCN1CCCC[C@H]1C(=O)Nc1c(C)cccc1C [Levobupivacaine HCl] | 82.7% and 79.1% | 80.2% | 82.3% | 85.1% | 83.5% | 88.7% | 82.3% | 90.8%
16 | CO[C@@H](C(=O)N1Cc2[nH]nc(NC(=O)c3ccc(N4CCN(C)CC4)cc3)c2C1)c1ccccc1 | 40.2% and 48.7% | 34.3% | 63.3% | 69.4% | 14.3% | 12.9% | 6.56% | 19.3%
17 | COc1nccc(-c2c(-c3ccc(F)cc3)ncn2C2CCC(O)CC2)n1 (stereo not drawn) | 96.5% and 98.5% | 89.3% | 98.3% | 110% | 107% | 107% | 107% | 107%
18 | CN(C/C=C/C#CC(C)(C)C)Cc1cccc2ccccc12 [Terbinafine hydrochloride (Lamisil)] | 88.5% and 88.7% | 90.3% | 87.8% | 105% | 86.8% | 99.9% | 87.4% | 97.6%
19 | CC(C)=CCC/C(C)=C/Cc1c(O)c(CC=C(C)C)c2c(c1O)C(=O)C1=C[C@@H]3C[C@H]4C(C)(C)O[C@@](C/C=C(/C)C(=O)O)(C3=O)[C@@]14O2 [Gambogenic acid] | 1.97% and 1.06% | 1.12% | 0.46% | 0.68% | 0.23% | 0.27% | 0.27% | 0.82%
20 | CN(C)C/C=C/C(=O)Nc1ccc(C(=O)Nc2cccc(Nc3ncc(Cl)c(-c4c[nH]c5ccccc45)n3)c2)cc1 | 12.4% and 22.2% | 16.8% | 0.73% | 1.23% | 0.23% | 0.21% | 0.37% | 0.63%
21 | O=C([O-])c1ccccc1.[Na+] [Sodium benzoate] | 86.9% and 85.9% | 86.1% | 83.9% | 90.9% | 93% | 89.5% | 86% | 97.5%

Row | SMILES | cell viability ([1]; SRSF2 genotype: SRSF2 P95H/wt) | cell viability ([1]; SRSF2 genotype: SRSF2 wt/wt) | cell viability ([2]; SRSF2 genotype: SRSF2 P95H/wt) | cell viability ([2]; SRSF2 genotype: SRSF2 wt/wt) | cell viability ([3]; SRSF2 genotype: SRSF2 P95H/wt) | cell viability ([3]; SRSF2 genotype: SRSF2 wt/wt) | cell viability ([4]; SRSF2 genotype: P95H/wt) | cell viability ([4]; SRSF2 genotype: wt/wt)
22 | COc1nc2ccc(Br)cc2cc1[C@@H](c1ccccc1)[C@@](O)(CCN(C)C)c1cccc2ccccc12 [Bedaquiline fumarate] | 55% and 58.7% | 74.9% | 63.9% | 55.5% | 41.6% | 54.7% | 24.1% | 21.3%
23 | CNc1ccc([N+](=O)[O-])c(Nc2ccc3[nH]ncc3c2)n1 | 59.1% and 76.9% | 58.6% | 50.4% | 60% | 18.1% | 9.24% | 18.9% | 26.6%
24 | COc1cc(O)c(C(=O)Nc2nc(C(=O)NCCN(C(C)C)C(C)C)cs2)cc1OC [Acotiamide hydrochloride] | 93.4% and 91.4% | 103% | 98% | 98.8% | 97% | 98.8% | 97.1% | 98.7%
25 | CC(=O)NS(=O)(=O)c1ccc(N)cc1 [Sulfacetamide] | 98.7% and 98.1% | 111% | 90.8% | 96.3% | 103% | 103% | 98.4% | 106%
26 | Fc1ccc(-c2c3cccc(C(F)(F)F)c3nn2Cc2ccc(F)cc2Cl)cc1 | 95.4% and 91.2% | 90.1% | 97.2% | 114% | 94.2% | 98% | 114% | 120%
27 | CC(C)N(CCCNC(=O)Nc1ccc(C(C)(C)C)cc1)C[C@H]1O[C@@H](n2ccc3c(N)ncnc32)[C@H](O)[C@@H]1O | 94.6% and 92.6% | 86.1% | 89.3% | 96.9% | 95.5% | 92% | 84.3% | 89.6%
28 | CN[C@@H](C)C(=O)N[C@H](C(=O)N1CCC[C@H]1C(=O)N[C@H]1c2ccccc2C[C@H]1OCC#CC#CCO[C@@H]1Cc2ccccc2[C@@H]1NC(=O)[C@@H]1CCCN1C(=O)[C@@H](NC(=O)[C@H](C)NC)C1CCCCC1)C1CCCCC1 | 0.57% and 0.73% | 0.61% | 0.76% | 0.89% | 0.51% | 0.62% | 0.56% | 0.58%
29 | CN/C(=N\CCSCc1nc[nH]c1C)NC#N [Cimetidine (Tagamet)] | 102% and 100% | 98.8% | 102% | 106% | 101% | 102% | 105% | 104%
30 | CCc1cccc(CC)c1NC(=O)N1Cc2[nH]nc(NC(=O)c3ccc(N4CCN(C)CC4)cc3)c2C1 | 29.9% and 41.4% | 25.5% | 69.2% | 70.3% | 19.8% | 13.4% | 12.8% | 23.3%
31 | CCNC1(C(N)=O)CCN(c2ncnc3c2nc(-c2ccccc2Cl)n3-c2ccc(Cl)cc2)CC1 | 79.4% and 80.8% | 79.1% | 83.1% | 101% | 78.2% | 84.3% | 88.2% | 93%
32 | CC(COc1ccccc1)N(CCCl)Cc1ccccc1 (stereo not drawn) [Phenoxybenzamine HCl] | 66.1% and 73.8% | 63.2% | 67.3% | 72.5% | 57.5% | 62.7% | 54.4% | 62.1%
33 | CC(C)=CCC/C(C)=C/CC/C(C)=C/CC/C=C(\C)CC/C=C(\C)CCC=C(C)C [Squalene] | 101% and 105% | 99.6% | 111% | 105% | 101% | 101% | 110% | 108%
34 | Cn1ccnc1S [Methimazole (Tapazole, Northyx)] | 101% and 94.7% | 95.5% | 99.3% | 99.8% | 97.7% | 97.6% | 93.2% | 100%
35 | C[C@H]1COC2(CCN(c3nc(=O)c4cc(C(F)(F)F)cc([N+](=O)[O-])c4s3)CC2)O1 (racemic) [BTZ043 racemate] | 88.3% and 84.3% | 84.1% | 82.4% | 86.7% | 87% | 85.3% | 91.7% | 86.9%
36 | C[C@@]1(C(=O)Nc2ccc(F)nc2)CCCN1c1nc(Nc2cc(C3CC3)n[nH]2)c2cccn2n1 | 61.4% and 72.2% | 63.7% | 38.7% | 33.2% | 7.43% | 9.62% | 7.63% | 19.3%
37 | CC(C)(C)C#Cc1cc(N(C(=O)[C@H]2CC[C@H](C)CC2)[C@H]2CC[C@H](O)CC2)c(C(=O)O)s1 [Lomibuvir (VX-222, VCH-222)] | 108% and 102% | 107% | 113% | 115% | 109% | 106% | 124% | 120%
38 | CN[C@@H](C)C(=O)N[C@H]1CN(C(=O)CC(C)C)CC[C@H]2CC[C@@H](C(=O)NC(c3ccccc3)c3ccccc3)N2C1=O | 69.6% and 74.7% | 72.8% | 64.5% | 46.6% | 0.57% | 0.76% | 60.2% | 39.2%
39 | Oc1cc2c(cc1O)[C@@H]1c3ccc(O)c(O)c3OC[C@]1(O)C2 [Hematoxylin (Hydroxybrazilin)] | 97% and 94.6% | 94.1% | 95.7% | 98.5% | 99.8% | 99.7% | 101% | 98.4%
40 | CN(C)C(=O)COC(=O)Cc1ccc(OC(=O)c2ccc(NC(=N)N)cc2)cc1 [Camostat Mesilate (FOY-305)] | 100% and 101% | 96.3% | 108% | 98.4% | 106% | 98.8% | 100% | 99.6%
41 | COc1ccc(-c2nc3cc(C4=NNC(=O)CC4C)ccc3[nH]2)cc1 (stereo not drawn) [Pimobendan (Vetmedin)] | 59.4% and 65.2% | 68.4% | 65.5% | 57.5% | 68% | 83.6% | 89.3% | 84.4%
